# Compound activity: PubChem BioAssay, National Center for Advancing Translational Sciences (NCATS)
# Most compounds without a hit are left out; they make up all but 19% or so of the library.
# IL-1B inflam inh: blocks inflammasome-driven IL-1 beta release | THP-1 LPS/ATP IL-1B secretion, AlphaLISA, 16 h; active compounds read low | activity change, % at 57.5 µM | 360,000 tested, 4.7% active; in the data active = activity change below about -50%; inconclusive = mostly about -30% to -49%
#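 THP-1 cells pretreated 1 hr with compounds (up to 57.5 uM final), then stimulated with LPS (250 ng/mL final) plus ATP (1.25 mM final); secreted IL-1B measured by AlphaLISA after 16 hr, decreased signal indicating inhibition.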
# DT40 TDP1 no CPT: qHTS for Inhibitors of human tyrosyl-DNA phosphodiesterase 1 (TDP1): qHTS in cells in absence of CPT; DT40 Tdp1-/- hTDP1 cells, no CPT, ATP luminescence, 48 h; Potency, µM (top dose mostly 46.2 µM), inactives show top-dose activity change, negative = growth inhibition, hits mostly inhibitors; 420,000 tested, 15% active; AID 686978, 2013; also: potency is read from the fitted curve at half-maximal effect; nearly all actives have a fitted effect of over 55% in size
#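 Chicken DT40 Tdp1-/- cells stably complemented with human TDP1 were seeded at 400 cells/well with DMSO in place of 20 nM camptothecin. After compound pinning, cells grew at least 48 hr at 37 °C; viability read by CellTiter-Glo luminescence.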
# HT1080NT lethal: kills 2HG-producing HT-1080-NT fibrosarcoma cells | HT-1080-NT fibrosarcoma viability, CellTiter-Glo ATP luminescence, 48 h | Potency, µM (top dose mostly 46.1 µM), for inactives: at the highest dose activity, negative = less viability, most hits filed as cytotoxic | 360,000 tested, 1.6% active | AID 686970;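 also: NT is the 2HG producing partner of a matched IDH1 knockdown line; potency is read from the fitted curve at half-maximal effect; 0% = DMSO-treated cells and -100% = media-only wells without cells; nearly all actives have a fitted effect of over 55% in size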
#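 Read-out is CellTiter-Glo luminescence after 10 minutes at room temperature, following 48 hours' compound treatment of HT-1080-NT cells (750 cells/well, RPMI, 5% FBS, 37 degrees C).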
# DT40 TDP1 CPT: growth inhibition of DT40 Tdp1-/-;hTDP1 cells with camptothecin (screen for TDP1 inhibitors); Potency, µM (titrated, usually from 46.2 µM), for the others: at the top dose activity change, negative = growth inhibition, hits mostly inhibitors; chicken DT40 Tdp1-/-;hTDP1 cells + 20 nM CPT, ATP luminescence, 48 h; 420,000 tested, 12% active; also: potency is read from the fitted curve at half-maximal effect; nearly all actives have a fitted effect of over 55% in size
#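 Chicken DT40 Tdp1-/- cells complemented with human TDP1, 400 cells/well, exposed to compounds plus 20 nM camptothecin for at least 48 h at 37 C; viability read as ATP content by CellTiter-Glo luminescence.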
# HT1080 IDH1KD tx: HT-1080 IDH1 knockdown cell toxicity (counter line); AID 686971; Potency, µM (highest dose often 46.1 µM), for inactives: at the highest dose activity, negative = toxicity, actives largely listed as cytotoxic; HT-1080 IDH1 knockdown viability, ATP luminescence, 48 h; 360,000 tested, 2% active;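 also: potency is read from the fitted curve at half-maximal effect; 0% = DMSO wells and -100% = cell-free medium wells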
#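 IDH1KD HT-1080 cells, 750/well, RPMI + 5% FBS; compound pinned after 2 h settling; 48 h, 37 °C; CellTiter-Glo luminescence; % activity normalised to DMSO and no-cell wells; curves fitted, classed by r2 and efficacy.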
# Active calls of the source: *; ? = inconclusive; nt = no result shown; [ ] = remark or other dose. Unless noted, calls follow the shape of the dose curve; as a rule, active = well fitted curve in the direction sought with a large enough effect; inconclusive = small, poorly fitted or top-dose-only effect, or another doubt; inactive = no such curve, though single readings can be large; an effect the other way counts as inactive or inconclusive. Unless noted, % is scaled to controls: 0 for no effect and ±100 for the full control effect.
SMILES,IL-1B inflam inh,DT40 TDP1 no CPT,HT1080NT lethal,DT40 TDP1 CPT,HT1080 IDH1KD tx
CCc1ccc2c(c1)c(=O)c(C(=O)c1ccccc1)cn2CC(=O)Nc1ccc(C)c(Cl)c1,nt,11.6µM*,nt,20.6µM*,nt
O=C(Nc1ccc(N2CCOCC2)c(Cl)c1)C1CCCCC1,-21.9,16.4µM*,0.2%,20.6µM*,4.1%
COc1ccc(OC)c(-c2csc(NC(=O)C3CSC4(C)CCC(=O)N34)n2)c1 (stereo not drawn),-54.8*,?,-3.5%,?,-6.0%
Cc1cc2c(cc1C)C(c1ccccc1OC(C)C)CC(=O)N2 (stereo not drawn),-9.9,?,4.11µM*,?,2.31µM*
CCC(=O)Nc1cc2c(cc1Cl)-c1ccccc1C2,1.7,?,-11.9%,?,-15.4%
CCOC(=O)C1=CCC(c2ccc(CC)cc2)N(S(=O)(=O)c2ccc(C)cc2)C1 (stereo not drawn),47.4,9.2µM*,-23.1%,23.1µM*,?
CCOc1ccc(-n2nc3ccc(N)cc3n2)cc1,0.6,?,3.9%,-18.1%,0.7%
Cn1c(Oc2ccc(Cl)cc2)nc2c1c(=O)n(Cc1ccc(F)cc1)c(=O)n2C,nt,-26.5%,nt,-1.8%,nt
Cc1ccc2nc(-c3ccc(Cl)cc3)cc(C(=O)OCC(=O)c3ccccc3)c2c1,nt,20.6µM*,nt,?,nt
COCCN(C(=O)CCC(=O)Nc1cc(C)on1)C(C(=O)NC(C)(C)C)c1cccc(OC)c1OC (stereo not drawn),4.5,-3.0%,12.9%,-0.4%,26.2%
Cc1cccc(N2CCN(C(=O)c3cc(C)oc3C)CC2C)c1 (stereo not drawn),?,16.4µM*,-13.4%,?,-4.8%
O=C(NC1CCCC1)c1ccc(CSc2nc3ccncc3n2Cc2cccc(F)c2)cc1,nt,16.4µM*,nt,?,nt
C(=C\c1ccccc1)/CN1CCN(C(c2ccccc2)c2nnnn2-c2ccc3c(c2)OCCO3)CC1 (stereo not drawn),0.0,?,?,?,?
COc1cc(C)ccc1Oc1ccc([N+](=O)[O-])cc1,-14.1,-23.3%,-6.0%,?,-2.1%
CC(C)c1ccc(OCC(=O)N(Cc2ccccc2)c2ccccn2)cc1,-6.1,16.4µM*,1.4%,23.1µM*,-28.2%
CCCCn1c(SCC(=O)N2CCCc3ccccc32)nc2c1c(=O)n(C)c(=O)n2C,21.8,22.4µM*,5.4%,17.8µM*,7.2%
Cc1cccc(C2CC(c3ccc(Br)cc3)Nc3nc(N)nn32)c1 (stereo not drawn),-13.8,23.1µM*,1.7%,20.6µM*,0.2%
CCc1cccc(C)c1NC(=O)C(NS(=O)(=O)c1ccc2c(c1)CCC(=O)N2)c1ccccc1 (stereo not drawn),nt,-29.2%,nt,-22.2%,nt
COc1ccc(-n2c(C)c([N+](=O)[O-])c3ccc(O)c(CN(C)C)c32)cc1,-59.4*,2.59µM*,1.0%,?,-3.9%
Cc1cccc(/N=C/c2c(O)n(Cc3ccc4c(c3)OCO4)c(=O)c3ccccc23)n1,9.2,-18.1%,?,0.5%,24.7%
Cc1cc(-n2c(C)cc(C(=O)COc3cccnc3[N+](=O)[O-])c2C)no1,12.4,14.6µM*,0.1%,11.6µM*,-7.9%
CS(=O)(=O)c1ccc(Cl)c(NC(=O)COC(=O)Cc2c[nH]c3ccccc23)c1,29.3,-2.0%,5.9%,2.4%,5.7%
O=C(c1ccc(Cl)c(S(=O)(=O)N2CCc3ccccc3C2)c1)N1CCN(c2ccccc2)CC1,-10.7,?,-13.3%,3.66µM*,-15.2%
O=C(Nc1ccc(Oc2ccc(NC(=O)Nc3ccccc3Cl)cc2)cc1)Nc1ccccc1Cl,-8.5,20.6µM*,-0.7%,18.4µM*,-16.8%
Cc1ccccc1NC(=O)CSc1nc(-c2ccc(F)cc2)nc2c1Cc1ccccc1O2,nt,-8.9%,nt,18.4%,nt
SMILES,IL-1B inflam inh,DT40 TDP1 no CPT,HT1080NT lethal,DT40 TDP1 CPT,HT1080 IDH1KD tx
CCOc1ccccc1C1CC(=O)Nc2cc(OC)c(OC)c(OC)c21 (stereo not drawn),4.9,?,8.0%,?,13.2%
COc1ccc(/C=C/CN2CCN(Cc3ccc(F)cc3)C(CCO)C2)cc1 (stereo not drawn),-54.6*,29.1µM*,-15.6%,?,-8.1%
C#CCOCCOCCOCCNc1nc(N2CCN(C(=O)C([C@@H](C)O)n3cc([C@@H](N)CCCCN)nn3)CC2)nc(N2CCN(C(=O)[C@H](CCCCN)n3cc([C@@H](N)CC(N)=O)nn3)CC2)n1 (stereo partly drawn),-2.7,2.2%,1.3%,1.8%,3.9%
O=C(c1ccc2c(=O)n3c(nc2c1)CCCCC3)N1CCN(c2cccc(Cl)c2)CC1,-4.1,23.1µM*,2.5%,18.4µM*,-0.3%
Cn1ccc2c(N(Cc3ccccc3)Cc3ccccc3)cc3c(c21)C1CCC3O1 (stereo not drawn),0.0,18.4µM*,-19.4%,?,-16.1%
Cc1cccc(C(=O)OCc2cc(=O)n3nc(C4CC4)sc3n2)c1,nt,-8.1%,nt,-3.5%,nt
Oc1c(C(Nc2cccc(C(F)(F)F)c2)c2cccnc2)ccc2cccnc12 (stereo not drawn),37.8,?,-14.8%,?,?
COc1ccc(N2CCN(Cc3nc(-c4ccc(C)cc4)no3)CC2)cc1,nt,23.1µM*,nt,?,nt
COc1cc2c(cc1OC)C(C)N(C(=O)c1cc3c(=O)oc4ccc(C)cc4c3s1)CC2 (stereo not drawn),-10.7,14.6µM*,-0.8%,13µM*,3.3%
COc1ccccc1CNC(=O)c1ccc2c(c1)N(Cc1ccc(C)cc1)CCS2,nt,?,nt,16.4µM*,nt
COc1ccc(CN(C)CC(=O)Nc2ccccc2C(F)(F)F)cc1,15.5,?,-14.5%,?,-0.7%
Cc1ccc(Cl)cc1NC(=O)c1cc2c(=O)n3cccc(C)c3nc2n1C,nt,0.517µM*,nt,0.581µM*,nt
CC(C)C(N)c1csc(Nc2ccc(C(F)(F)F)cn2)n1 (stereo not drawn),0.0,?,?,20.6µM*,?
Cc1cc(C)nc(S[C@H]2C[C@@H](C(=O)N3CCN(c4ccccc4F)CC3)N(Cc3ccccc3F)C2)n1,nt,-21.0%,nt,-21.4%,nt
COc1ccc2c(c1)C[C@]1(C)c3ccccc3C(=O)N(Cc3ccccc3)[C@H]21,-11.8,6.31µM*,-24.5%,16.4µM*,?
CCOC(=O)/C(C#N)=C/C1=C(N2CCOCC2)C(C)(C)OCC1,-3.2,-23.1%,19.6%,27.1%,8.0%
O=C(Nc1cc(-c2nc3ccccc3o2)ccc1Cl)c1sc2c([N+](=O)[O-])cccc2c1Cl,nt,6.6%,nt,-2.6%,nt
NC(=O)C1(N2CCCCC2)CCN(C(=S)Nc2ccc(F)c(Cl)c2)CC1,-11.9,4.6%,1.1%,14.5%,6.2%
O=C(CC1(O)C(=O)Nc2ccc(Br)cc21)c1ccc2c(c1)OCO2 (stereo not drawn),48.1,?,-6.6%,25.9µM*,-13.6%
O=C(CSc1nccn1Cc1ccc(F)cc1)Nc1ccc(F)cc1F,0.0,-24.6%,-3.3%,-22.7%,-8.2%
Cn1ncc2c(N3CCN(c4ccc(F)cc4)CC3)ncnc21,nt,18.4µM*,nt,?,nt
O=C(NCc1ccccc1F)C(=O)NCC(c1ccc2c(c1)OCO2)N1CCOCC1 (stereo not drawn),nt,-21.7%,nt,-8.7%,nt
Nc1[nH]c(C(=O)c2ccccc2)c(-c2ccccc2C(F)(F)F)c1C(=O)c1cccs1,5.2,23.1µM*,-0.1%,23.1µM*,-10.9%
